Shown is part of a subset that was picked to be rich in hits.
AmpC inh no detg: blocks E. coli AmpC beta-lactamase in detergent-free assay; AmpC nitrocefin hydrolysis, absorbance 480 nm, 0.0001% Triton; 330,000 tested, 0.52% active; P00811; Potency, µM (doses to about 57.1 µM), without a hit: at the top dose activity change, negative = inhibition, most hits filed as inhibitors;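 note: potency is the fitted concentration of half-maximal effect; plate controls were no compound for no effect and no enzyme for full effect; nearly all actives have a fitted effect of over 20% in size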
Target sequence (P00811 whole entry, looked up): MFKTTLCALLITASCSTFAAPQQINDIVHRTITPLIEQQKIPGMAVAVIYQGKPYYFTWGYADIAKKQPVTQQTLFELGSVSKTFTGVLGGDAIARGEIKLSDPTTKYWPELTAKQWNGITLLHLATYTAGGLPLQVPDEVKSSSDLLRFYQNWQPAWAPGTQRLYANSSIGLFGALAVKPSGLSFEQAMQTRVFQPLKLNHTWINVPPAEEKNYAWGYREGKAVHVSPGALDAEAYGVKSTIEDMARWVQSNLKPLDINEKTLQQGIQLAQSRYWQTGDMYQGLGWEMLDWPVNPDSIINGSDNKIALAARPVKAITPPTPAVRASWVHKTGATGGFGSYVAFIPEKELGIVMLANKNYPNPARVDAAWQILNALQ
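20 mM phosphate pH 7.0 + 0.01% (detergent screen) or 0.0001% Triton X-100; 5.3 nM AmpC reagent; cpd preinc 15 min RT; nitrocefin (800 uM stock) to start; A480 q20 s × 4 min; Activity was normalised to no-enzyme and no-compound control wells.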
SARS PLP yeast: inhibitors of SARS-CoV papain-like protease in yeast; S. cerevisiae expressing SARS-CoV PLpro, growth rescue; Potency, µM (doses to about 32.9 µM), for inactives: at the top dose activity, positive = growth rescue, usual class: activators; 330,000 tested, 0.19% active; calls by dose curve; note: potency is the fitted concentration of half-maximal effect; 0% is about no effect; nearly all actives have a fitted effect of over 55% in size
AmpC inh detg: blocks E. coli AmpC beta-lactamase in detergent assay. Potency, µM (top dose mostly 114 µM), without a hit: at the top dose activity change, negative = inhibition, hits mostly inhibitors. AmpC hydrolysis of nitrocefin, absorbance 480 nm, 0.01% Triton. 370,000 tested, 0.041% active. AID 485294. P00811;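 note: potency is the fitted concentration of half-maximal effect; 0% = no-compound wells and -100% = no-enzyme wells; nearly all actives have a fitted effect of over 25% in size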
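AmpC (5.3 nM in the dispensed reagent) in 20 mM phosphate pH 7.0 with 0.01% (detergent screen) or 0.0001% Triton X-100 was preincubated with compounds for 15 min at room temperature. Nitrocefin was then added from an 800 uM solution, and hydrolysis was followed at 480 nm.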
CHX counter: counter-screen hit for Shiga toxin inhibitors, cycloheximide | cell reporter, cycloheximide protein synthesis inhibition counterscreen | max response, % | 300,000 tested, 12% active | AID 2314; in the data active = max response mostly above about 13%, no sharp cut-off; inactive = mostly below about 14%; note: read at 38.3 µM for the half of the compounds with a filed dose; 0% is about no effect
AMA1 RON2 block: inhibitors of Plasmodium falciparum AMA1-RON2 interaction. 360,000 tested, 0.2% active. AlphaScreen AMA1-biotinylated RON2 peptide binding. Potency, µM (top dose mostly 58.2 µM), inactives show top-dose activity change, negative = inhibition, most hits filed as inhibitors. AID 720542;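 note: potency is the fitted concentration of half-maximal effect; 0% = vehicle wells and -100% = peptide control; nearly all actives have a fitted effect of over 45% in size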
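AMA1 (3D7) with his tag at 25 nM final met compounds first, then biotinylated RON2 peptide at 25 nM; detection used donor plus acceptor beads, 10 µg/mL apiece, read by AlphaScreen after 30 min at room temperature.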
Shiga inhibitor: inhibitors of Shiga toxin in Vero cells; Vero cells, Shiga toxin protein synthesis inhibition reporter; inhibition, % at 38.7 µM; 290,000 tested, 9.2% active; AID 2315; in the data active = inhibition mostly above about 28%, no sharp cut-off; inactive = mostly below about 43%; note: 0% is about no effect
* = called active by the depositor; u = inconclusive; x = no result shown; [ ] = dose if it differs, or a comment. Unless noted, calls come from the whole dose curve; as a rule, active = well fitted curve in the direction sought with a large enough effect; inconclusive = small, poorly fitted or top-dose-only effect, or another doubt; inactive = no such curve, though single readings can be large; an effect the other way counts as inactive or inconclusive.

SMILES | AmpC inh no detg | SARS PLP yeast | AmpC inh detg | CHX counter | AMA1 RON2 block | Shiga inhibitor
CC(C)CCNC(=O)Cn1cc2c(n1)CCCCC2 | 45µM* | 1% | u | -2 | -6% | 14
Cc1ccccc1-n1c(SCc2csc(Nc3ccccc3)n2)nnc1-c1cccnc1 | 19% | -8% | -6% | -5 | -9% | -9
CC(C)c1ccc2oc(-c3ccc(N)cc3)nc2c1 | 16% | 1% | -10% | 42* | 7% | 117*
O=C(N/N=C/c1ccncc1)c1ccccc1[N+](=O)[O-] | -24% | 2% | u | -6 | 19% | 2
CCN1CCN(C(c2cccs2)C(C)NC(=O)c2cccnc2)CC1 (centres undefined) | -14% | -2% | -11% | -2 | 4% | -11
COc1cccc(/C(O)=C/c2nc3ccc(C(=O)NCCc4cccc(C)c4)cc3[nH]c2=O)c1 | 11µM* | 7% | u | 14 | 120% | -7
O=C(O)c1ccccc1C(=O)Nc1cccc([N+](=O)[O-])c1 | -3% | 1% | -4% | -3 | -2% | 5
Cc1cc(C)c(C(=O)COC(=O)c2cccnc2Cl)c(C)c1 | -6% | -1% | -12% | 56* | 10% | 90*
COc1cc(C(=O)Oc2ccccc2/C=N/NC(=O)c2ccc(Cl)cc2)cc(OC)c1OC | 0% | 4% | -5% | 15* | 5% | 55*
O=C(c1cccs1)N(Cc1cccnc1)c1nc2c(Cl)cccc2s1 | x | x | 3% | x | x | x
COc1ccc(-c2nc3cc([N+](=O)[O-])ccc3o2)cc1 | -30% | 0% | 5% | 40* | -1% | 99*
Cc1cccc(Nc2ncnc3nc[nH]c23)c1 | -19% | u | -8% | 39* | -4% | 65*
O=C(NCCCn1cccn1)c1cc(COc2ccc(F)cc2Cl)on1 | 25% | -2% | -2% | 19* | 1% | 22*
O=C1NC(=S)N/C1=C/c1cccc2ccccc12 | -32% | -1% | 0% | 29* | -2% | 89*
N#C/C(=C\c1cn(Cc2ccc(F)cc2)c2ccccc12)C(=O)NCc1ccco1 | -32% | 1% | 4% | -2 | 4% | -11
Cc1cc(=O)[nH]c(SCC(=O)Nc2nonc2C)n1 | -17% | 1% | 1% | -2 | 3% | 1
Cc1ccc(S(=O)(=O)Nc2nc(C)c(C)s2)cc1 | -23% | 4% | u | -5 | -18% | 2
C/C(=N\NC(=O)C(N)=O)c1ccc(OC(F)F)cc1 | -14% | 0% | 1% | 14 | 2% | 11
CCOC(=O)C1=C(C)NC(=O)NC1c1ccc(N2CCC(c3ccccc3)=N2)cc1 (centres undefined) | -33% | 2% | -7% | 11* | 5% | 26*
O=C(O)CSCC(=O)N1CCN(c2nc3cc(Cl)ccc3s2)CC1 | -18% | -1% | 0% | 8 | -12% | 28
CC1CCCCC1NC(=O)Cn1ncc2ccccc21 (centres undefined) | 3.2µM* | 4% | u | -1 | 10% | 9
O=C(N/N=C/c1ccccc1Cl)c1ccc(F)cc1 | -49% | u | -1% | 56* | 4% | 72*
CCc1ccc(C(=O)Cn2ncc(Cl)c(Cl)c2=O)cc1 | -24% | 1% | u | 17* | -9% | 24
Cc1ccc(Nc2cc(-n3cccn3)ncn2)c(C)c1 | -10% | -3% | u | 28* | 1% | 22
CC(C)Cc1ccc(/C=C/C(=O)N2CCOCC2)cc1 | 45% | -6% | 1% | 46* | -4% | 56*
SMILES | AmpC inh no detg | SARS PLP yeast | AmpC inh detg | CHX counter | AMA1 RON2 block | Shiga inhibitor
CC1=NN(C(=O)CSCc2ccccc2)C(O)(c2ccccc2)C1 (centres undefined) | -13%[2.29 µM] | 0% | -9% | 16 | 88% | 32
CN(C)c1ccc(-c2noc(-c3ccccc3O)n2)cc1 | -4% | 1% | u | 47* | -8% | 126*
CCCN(CCC)C(=O)CSc1nc2ccsc2c(=O)n1NC(=O)c1ccccc1 | -43% | 5% | -18% | 19* | 5% | 32
CC(=O)Nc1cc(-c2ccccc2)cn2c(-c3ccc(F)c(Cl)c3)cnc12 | x | x | x | x | 34% | x
COc1ccccc1N1Cc2ccc(OC)c(OC)c2C1=O | -15% | 1% | 3% | 7 | 0% | 20
COc1cccc(NC(=O)Nc2nc(-c3ccc(OC)c(OC)c3)cs2)c1 | 7% | -4% | 10% | 22* | -24% | 67*
CCn1c(NCc2c[nH]c3ccccc23)nc2ccccc21 | x | x | x | x | -7% | x
CCOc1ccc(CN(C(=O)c2cc3ccccc3oc2=O)C2CCS(=O)(=O)C2)cc1 (centres undefined) | 50% | 2% | -10% | 68* | -9% | 111*
O=C(Nc1nc2c(F)cccc2s1)c1ccco1 | -15% | -14% | -7% | 31* | 0% | 28*
CCOC(=O)c1sc(-c2cccs2)nc1C | -3% | -1% | -1% | 43* | 25% | 130*
COCc1c(Br)c(C)nc2sc3c(=O)[nH]nnc3c12 | -3% | -2% | 0% | 0 | 4% | 17
COc1ccc(C(=O)Nc2ccc(C(=O)NCCc3ccc(OC)c(OC)c3)cc2)cc1 | -11% | 0% | 3% | -2 | 12% | -12
Cc1cc(C(=O)CS(=O)(=O)c2ccccc2)cc(C)c1OC(=O)N(C)C | 1% | -2% | u | 25* | -11% | 62*
Cc1ccc(-c2nc(C)sc2CC(=O)Nc2nnc(C)s2)cc1 | -26% | 3% | -5% | -1 | 17% | -20
c1ccc(OCCn2cnc3ccccc32)cc1 | -19% | -6% | 3% | 29* | -3% | 18
S=C(N/N=C/c1ccc(Cl)cc1)N1CCOCC1 | -27% | -23% | -6% | 41* | 8% | 97*
COc1cccc(C(c2ccccc2)N2C3CCC2CN(S(=O)(=O)c2ccc(F)cc2)CC3)c1 (centres undefined) | -15% | -6% | 2% | x | -3% | x
O=C(CCN1C(=O)/C(=C\c2ccccc2Cl)SC1=S)Nc1cccnc1 | -27% | 13% | -1% | -4 | -9% | 0
Cc1ccc(-c2csc(NC(=O)c3cccc(C)c3)c2C(=O)O)cc1 | x | x | x | x | 9% | x
CC(=O)c1ccc(OCc2ccccc2)c(C)c1O | -12% | -9% | -8% | 29* | 83% | 32
Cc1ccc2nc(-c3ccc(NC(=O)CN(c4ccccc4C)S(C)(=O)=O)cc3)sc2c1 | -4% | -3% | -8% | 61* | 10% | 95*

Bioassay records deposited in PubChem by National Center for Advancing Translational Sciences (NCATS).
